Sampled rows, rich in hits. Any-hit rate of the full collection: about 8.9%.
IMPase inh: cell-permeable inhibitors of inositol monophosphatase (IMPase). P97697. CHO-M1 cells, IP1 accumulation, HTRF TR-FRET ratio. inhibition (IP1 accumulation), % at 46.1 µM. 120,000 tested, under 10 active. AID 901; active = well fitted curve in the direction sought with a large enough effect in the signal ratio, not every such curve was filed as active; inconclusive = small, poorly fitted or top-dose-only effect, or a change in a side signal; inactive = no such curve, though single readings can be large or run the other way; the % refers to the signal ratio;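 note: cells stimulated with carbachol in lithium chloride buffer; higher means more IMPase inhibition seen as more IP1 and lower FRET ratio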
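Elevated IP1 in lysates lowers TR-FRET signal (665/620 ratio and 620 channel reported). Cells were CHO-M1, given carbachol (50 uM as added) plus 50mM LiCl, pH 7.4, 30 min, 37C; compounds titrated up to 46 uM; AC50 by Hill equation.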
IMPase Li cell: cell-permeable IMPase inhibitors with lithium potentiation; AID 1457; Potency, µM (series often up to 59.4 µM), actives largely listed as inhibitors; 210,000 tested, 0.35% active; CHO-M1 cells, IP1 TR-FRET (IP-One), carbachol + lithium;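 note: IP1 builds up when IMPase is blocked and the TR-FRET signal falls; nearly all actives have a fitted effect of over 50% in size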
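Test compounds were applied to CHO-M1 cells previously cultured for 16–30 h at 2000 per well. A small lithium amount accompanied them; after 30 min at 37C, IP1 was quantified by TR-FRET.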
ALDH1A1 inh: inhibitors of human aldehyde dehydrogenase 1A1; P00352; Purified ALDH1A1, NADH fluorescence, propionaldehyde substrate; Potency, µM (series often up to 75.3 µM), actives largely listed as inhibitors; 220,000 tested, 7.3% active; AID 1030; active = well fitted inhibition curve with a large enough effect, not every such curve was filed as active; inconclusive = small, poorly fitted or top-dose-only effect, or another doubt; inactive = no such curve, though single readings can be large or run the other way
Target sequence (P00352 whole entry, looked up): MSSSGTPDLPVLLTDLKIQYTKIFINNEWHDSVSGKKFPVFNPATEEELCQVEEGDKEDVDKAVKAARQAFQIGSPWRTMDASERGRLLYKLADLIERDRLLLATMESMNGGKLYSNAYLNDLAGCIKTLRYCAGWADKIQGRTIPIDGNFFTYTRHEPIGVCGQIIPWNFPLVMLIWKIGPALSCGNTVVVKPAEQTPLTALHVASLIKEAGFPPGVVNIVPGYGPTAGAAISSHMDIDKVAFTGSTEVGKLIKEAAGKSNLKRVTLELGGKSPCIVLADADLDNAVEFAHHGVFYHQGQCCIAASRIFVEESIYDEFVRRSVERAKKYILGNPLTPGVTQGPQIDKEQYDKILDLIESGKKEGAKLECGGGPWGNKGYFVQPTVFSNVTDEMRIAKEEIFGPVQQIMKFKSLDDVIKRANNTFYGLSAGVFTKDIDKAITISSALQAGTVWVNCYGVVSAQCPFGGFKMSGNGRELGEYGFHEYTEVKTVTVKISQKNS
HPGD block: inhibitors of human 15-hydroxyprostaglandin dehydrogenase (HPGD). P15428. purified HPGD, NADH fluorescence kinetic, PGE2 substrate. Potency, µM, hits mostly inhibitors. 150,000 tested, 4.3% active; active = well fitted inhibition curve with a large enough effect, not every such curve was filed as active; inconclusive = small, poorly fitted or top-dose-only effect, or another doubt; inactive = no such curve, though single readings can be large or run the other way
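NADH formation kinetics: reaction with 30 uM PGE2 and 1 mM NAD+ (final), 20 nM enzyme, Tris-HCl pH 8 with Tween 20, after 15 min compound preincubation at room temperature. Fluorescence change, last versus first of five reads.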
12-hLO inh: 12-hLO (ALOX12) enzyme inhibition; P18054; Potency, µM (highest dose often 57.1 µM), hits mostly inhibitors; 150,000 tested, 0.12% active; purified 12-hLO, xylenol orange hydroperoxide absorbance; note: nearly all actives have a fitted effect of over 55% in size
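Purified human 12hLO (150 nM final) was preincubated with compounds for 15 min at room temperature in 25 mM Hepes pH 7.0, 0.01% Triton X-100, then reacted with 40 uM arachidonic acid for 30 min. Hydroperoxide was detected with ferrous iron/xylenol orange.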
NPSR antag: neuropeptide S receptor (human) antagonism, cAMP | Q6W5P4 | CHO-NPSR cells, cAMP TR-FRET, antagonist mode | Potency, µM (top dose mostly 38.3 µM), actives largely listed as inhibitors | 220,000 tested, 1% active | AID 1461; note: nearly all actives have a fitted effect of over 50% in size
Of the large screens only hits and unclear results are named; the others gave an inactive call. Unless noted, calls come from the whole dose curve; as a rule, active = well fitted curve in the direction sought with a large enough effect; inconclusive = small, poorly fitted or top-dose-only effect, or another doubt; inactive = no such curve, though single readings can be large; an effect the other way counts as inactive or inconclusive.

Cc1ccc(C(=O)CSc2cnc3ccccc3n2)cc1C	ALDH1A1 inh 22µM, HPGD block 22µM (no result: IMPase inh)
O=[N+]([O-])c1ccc(N2CCN(C(=S)Nc3ccc(F)cc3F)CC2)cc1	ALDH1A1 inh 11µM (no result: IMPase inh, HPGD block, 12-hLO inh)
Cc1cnc(C(=O)OCC(=O)c2csc(N3CCCCC3)n2)cn1	ALDH1A1 inh 18µM, HPGD block inconclusive
Nc1ccc(N2CCOCC2)c2nonc12	ALDH1A1 inh 20µM (no result: IMPase inh, HPGD block, 12-hLO inh)
Cc1ccc(/C(O)=C2/C(=O)C(=O)N(Cc3ccco3)C2c2cccs2)cc1 (configuration not stated)	none
COc1ccc(Br)cc1C1CC(=O)N2CN(Cc3ccccc3)CSC2=C1C#N (configuration not stated)	ALDH1A1 inh 0.11µM, HPGD block 7.1µM
O=C(OCC1OC(OC(=O)c2cc(O)c(O)c(OC(=O)c3cc(O)c(O)c(O)c3)c2)[C@@H](OC(=O)c2cc(O)c(O)c(OC(=O)c3cc(O)c(O)c(O)c3)c2)C(OC(=O)c2cc(O)c(O)c(OC(=O)c3cc(O)c(O)c(O)c3)c2)C1OC(=O)c1cc(O)c(O)c(OC(=O)c2cc(O)c(O)c(O)c2)c1)c1cc(O)c(O)c(OC(=O)c2cc(O)c(O)c(O)c2)c1 (some centres not stated)	IMPase Li cell inconclusive, ALDH1A1 inh inconclusive, HPGD block 3.2µM, 12-hLO inh 0.56µM (no result: IMPase inh, NPSR antag)
Cc1nc(SCC(=O)OCc2ccccc2)c(C#N)c(-c2ccccc2)c1C(=O)Nc1ccccc1	ALDH1A1 inh 20µM
COc1ccc(-c2nc(C#N)c(N3CCOCC3)o2)cc1OC	ALDH1A1 inh inconclusive, HPGD block inconclusive
CCOC(=O)c1[nH]c2ccc(OC)cc2c1NC(=O)/C=C/c1ccc2c(c1)OCO2	HPGD block inconclusive (no result: IMPase inh)
CNc1ccc(S(=O)(=O)NCC(=O)OCC(=O)Nc2cccc(Cl)c2Cl)cc1[N+](=O)[O-]	ALDH1A1 inh inconclusive (no result: IMPase inh)
COc1ccc(Nc2cc(C)nc3nc(C)nn23)cc1Cl	none
CCC(C)Sc1nc2c(c(=O)[nH]c(=O)n2C)n1Cc1ccccc1Cl (configuration not stated)	ALDH1A1 inh 1.3µM
Cc1ccc(OCC(=O)NNC(=O)C(C)Sc2ncnc3sc(C)c(C)c23)cc1 (configuration not stated)	IMPase Li cell inconclusive, ALDH1A1 inh inconclusive, HPGD block 32µM
O=C(COc1ccccc1)NNc1nc2ccccc2s1	none (no result: IMPase inh, IMPase Li cell, ALDH1A1 inh, HPGD block, 12-hLO inh)
Cc1ccc(-n2ncc3c(NCc4ccccn4)ncnc32)c(C)c1	ALDH1A1 inh inconclusive, HPGD block 13µM
CCCCNC(=S)N1CCN(C(c2ccccc2)c2ccccc2)CC1	ALDH1A1 inh 28µM (no result: IMPase inh, HPGD block, 12-hLO inh)
O=C1N/C(=C/c2ccc(N3CCOCC3)o2)C(=O)N1c1cccc(Cl)c1	ALDH1A1 inh 18µM (no result: IMPase inh, HPGD block, 12-hLO inh)
CCc1cc2c(=O)n(Cc3ccco3)c(SCc3c(C)noc3C)nc2s1	ALDH1A1 inh 22.4µM, NPSR antag inconclusive
Cc1onc(-c2ccccc2)c1C(=O)NC(CC(=O)O)c1ccc(OC(C)C)cc1 (configuration not stated)	none
CCN(C(=O)Nc1ccccc1)c1ccccc1	none (no result: IMPase inh)
OCCCn1c(-c2ccccc2)nc(=S)c2c1CCCC2	IMPase Li cell inconclusive, NPSR antag inconclusive
Cc1nnc(SC/C=C/c2ccccc2)n(N)c1=O	none (no result: IMPase inh, HPGD block, 12-hLO inh)
CC(C)NC(=O)C1CCN(C2CCN(Cc3nc(C(C)C)cs3)CC2)CC1	none (no result: IMPase inh, HPGD block, 12-hLO inh)
